Bioassay records as filed in PubChem.
In the library only some 4.4% were active in any assay of this set; here they are far more common.
D1 ag = agonists of human D1 dopamine receptor; activation, % at 2 µM; P21728; HEK293 T-REx D1 cells, calcium flux, agonist mode; hit rate 1% among 360,000
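Agonism was scored from calcium flux recorded over 180 s (1 read/s) after pintool compound addition, following a 10-cycle baseline. Cells were inducible force-coupled HEK293 TREx D1, plated overnight at 30 C and loaded with no-wash calcium dye.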
D1 antagonist = antagonists of human D1 dopamine receptor. activity change, negative = inhibition, % at 10 µM. HEK293 TREx D1 cells, calcium flux, dopamine EC80; stronger effect = lower value. P21728. AID 504652. hit rate 3.2% among 360,000; in the data active = activity change below about -30%
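Allosteric or orthosteric antagonism assessed as attenuation of the calcium response to EC80 dopamine, added 180 s after compound, in induced HEK293 Trex D1 cells loaded with no-wash calcium dye.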
TRHR PAM = TRH receptor (human) allosteric enhancement | P34981 | TRHR cells, fluo-8 calcium fluorescence, EC20 TRH enhancement | enhancement, % at 2 µM | hit rate 0.66% among 360,000 | AID 493056; in the data active = enhancement above about 30%
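Enhancer read-out: after compound pinning and an initial kinetic agonist-mode read, an EC20 of TRH (10 nM final) was injected and fluo-8 calcium signal (Ex 480/Em 530) followed at 1 s/cycle for 100 cycles in TRHR-expressing cells.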
USP1 inh = USP1/UAF1 (human) deubiquitinase inhibition; O94782; recombinant USP1/UAF1, Ub-Rhodamine cleavage fluorescence; Potency, µM (highest dose often 57.1 µM), actives largely listed as inhibitors; hit rate 0.23% among 390,000; active = well fitted inhibition curve with a large enough effect; inconclusive = small, poorly fitted or top-dose-only effect; inactive = no such curve, though single readings can be large or run the other way; also: nearly all actives have a fitted effect of over 60% in size
Target sequence (O94782 whole entry, looked up): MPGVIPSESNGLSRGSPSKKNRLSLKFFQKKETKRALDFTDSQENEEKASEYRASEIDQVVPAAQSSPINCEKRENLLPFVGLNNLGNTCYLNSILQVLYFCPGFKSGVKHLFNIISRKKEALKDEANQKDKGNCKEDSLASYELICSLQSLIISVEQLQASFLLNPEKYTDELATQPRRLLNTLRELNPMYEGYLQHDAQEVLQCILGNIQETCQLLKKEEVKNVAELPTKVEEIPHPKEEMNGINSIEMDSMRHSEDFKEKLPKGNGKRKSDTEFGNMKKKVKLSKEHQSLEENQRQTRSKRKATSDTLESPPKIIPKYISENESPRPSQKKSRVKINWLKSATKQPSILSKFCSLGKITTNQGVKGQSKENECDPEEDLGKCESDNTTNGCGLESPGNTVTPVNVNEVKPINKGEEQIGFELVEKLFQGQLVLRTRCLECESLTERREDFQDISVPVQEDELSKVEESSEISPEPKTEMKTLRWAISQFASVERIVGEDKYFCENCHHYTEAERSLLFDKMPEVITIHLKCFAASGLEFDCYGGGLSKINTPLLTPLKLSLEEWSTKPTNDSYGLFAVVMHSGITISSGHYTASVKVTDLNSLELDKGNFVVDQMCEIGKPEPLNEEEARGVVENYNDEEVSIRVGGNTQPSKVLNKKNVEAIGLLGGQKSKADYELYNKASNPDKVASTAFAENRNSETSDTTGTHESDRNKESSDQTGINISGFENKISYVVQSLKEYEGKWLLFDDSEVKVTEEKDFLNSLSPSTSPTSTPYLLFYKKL
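1 nM enzyme complex + cpd, 15 min RT; start with Ub-Rho 150nM final; kinetic fluorescence ex 480/em 540, 6 reads q60 s. Buffer 50mM HEPES pH 7.8, 0.5mM EDTA, 0.1 mg/ml BSA, 1mM TCEP, 0.01% Tween-20.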
D1 PAM = enhances dopamine response at the human D1 receptor; HEK293 TREx D1 cells, calcium flux, dopamine EC20 potentiation; hit rate 0.036% among 360,000; AID 504651; P21728; potentiation, % at 10 µM; in the data active = potentiation above about 30%
TRHR ag = agonists of human TRH receptor; P34981; TRHR cells, calcium flux fluo-8, FDSS agonist mode; activation, % at 2 µM; hit rate 0.18% among 360,000
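In this calcium-flux screen, cells bearing human TRHR are dye-loaded with fluo-8, baselined for 10 cycles, then exposed to library compounds; positive kinetic calcium responses during the agonist phase mark hits, with TRH as control.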
Hits are given with their value; 0 = inactive; ? = inconclusive; - = no result given; ! = a repeat was not active. Rule as the data show it, unless noted: active = activation above about 30%; inactive = the rest.

SMILES	D1 ag	D1 antagonist	TRHR PAM	USP1 inh	D1 PAM	TRHR ag
O=C(COC(=O)/C=C/c1ccc(C(F)(F)F)cc1)NCc1ccco1	0	-30.7	0	0	0	0
CC(C)C(=O)NC(=S)Nc1ccc(S(=O)(=O)N2CCN(C)CC2)cc1	0	0	0	0	0	0
CN(Cc1ccc(Cl)cc1)C(=O)c1ccc(S(=O)(=O)NCc2ccco2)cc1	0	0	0	0	0	0
N#Cc1ccccc1NC(=O)CSc1nnc(N)s1	0	0	0	0	0	0
Cc1ccc(CNC(=O)c2cc(=O)c3ccccc3o2)cc1	0	-35.4	0	0	-	0
O=C(c1ccc2c(c1)OCCO2)N1CCN(Cc2ccccc2)CC1	0	0	0	0	0	0
CCCc1cc(C(=O)N2CCN(c3ccccc3C)CC2)cs1	0	-43	0	0	0	0
CCOc1ccccc1CNC(=O)CCn1ccc2cc(S(=O)(=O)N3CCCCC3)ccc21	48!	0	0	0	0	0
COc1ccc(S(=O)(=O)NCCc2csc(-c3ccc(F)cc3)n2)cc1	0	0	0	0	0	0
CCOc1ccc(OCC)c(S(=O)(=O)N2CCN(c3cccc(C)c3C)CC2)c1	0	0	0	0	0	0
Clc1ccc(OCCOCCN2CCCCC2)c(Br)c1	0	-45	0	0	0	0
COc1cccc(Oc2cn[nH]c2-c2ccc(O)cc2O)c1	0	0	0	0	0	0
O=C(Nc1ccc(Cl)cc1)Nc1ccccc1NS(=O)(=O)c1cccs1	0	-33	0	0	0	0
O=C(NC1=NCCS1)c1sc2ccccc2c1Cl	0	0	0	0	0	0
CC(C)(C)c1ccc(-c2nc(N)nc(N)n2)cc1	0	0	0	0	0	0
O=C(C1=C[C@H](c2ccccc2)C[C@H](OCCCCO)O1)N1CCOCC1	0	-40	0	0	0	0
Cc1cc(/C=C2\SC(=O)N(C)C2=O)c(C)n1-c1ccc(O)cc1	0	0	0	?	0	0
O=C(CNC(=O)c1ccccc1F)OCc1cc(=O)n2ccsc2n1	0	0	0	0	0	0
O=C(CSc1nc2c(c(=O)[nH]1)CN(Cc1ccc(F)cc1)CC2)Nc1cccc(C(F)(F)F)c1	0	0	0	0	0	0
O=C(Nc1ccc(SC(F)F)cc1)c1ccc(F)cc1	0	-37	0	0	0	0
COc1ccc(S(=O)(=O)N2CCC(Oc3ccc(-n4cnnn4)cc3)CC2)cc1OC	0	0	0	0	0	0
Cc1cn2c(=O)cc(COC(=O)c3cccc(NC(=O)c4ccccc4Cl)c3)nc2s1	0	0	0	0	0	0
Nc1nc(Nc2cccc(Cl)c2)sc1C(=O)c1ccc(F)cc1	0	-36.9	0	0	0	0
CCCN1C(=O)c2[nH]nc(-c3ccccc3O)c2C1c1ccc(OCc2ccccc2)c(OCC)c1 (centres undefined)	0	0	0	?	0	0
COc1ccccc1NS(=O)(=O)c1cc([N+](=O)[O-])ccc1N/N=C/c1c[nH]c2ccccc12	61.3	0	0	0	0	0
SMILES	D1 ag	D1 antagonist	TRHR PAM	USP1 inh	D1 PAM	TRHR ag
CC(CCN1CCN(c2ccc(F)cc2)CC1)c1ccccc1 (centres undefined)	0	-62	0	0	0	0
CCc1ccc(NC(=S)N2CCN(c3cccc(OC)c3)CC2)cc1	0	-31	0	0	0	0
CCn1c(C)c(C(C)=O)c(N2CCCCC2)nc1=S	0	-89	0	0	0	0
CCc1cc2c(cc3c(=O)n(CC(=O)NC4CCCCC4)ncn32)s1	0	0	44	0	0	0
CCc1cc(Br)ccc1N1C(=O)C2CC=CCC2C1=O (centres undefined)	0	-41	0	0	0	0
COc1ccc(Nc2nc(N)c(C(=O)c3ccc(F)cc3)s2)cc1	0	0	0	0	0	0
Cc1cc(N2CCN(C)CC2)ccc1NC(=O)c1cccc(S(=O)(=O)N2CCc3ccccc3C2)c1	0	-87	0	0	0	0
O=C(COC(=O)c1cc(S(=O)(=O)N2CCCCC2)ccc1N1CCOCC1)NCCc1ccc(F)cc1	0	0	30.8	0	0	0
COc1ccc(Cl)cc1NC(=O)NC(C)c1ccncc1 (centres undefined)	0	0	0	0	0	0
O=C(COCc1cc(-c2ccc(F)cc2)on1)Nc1cc(F)ccc1F	0	0	0	0	0	0
O=C(Nc1cccc(F)c1)Nc1ccc2c(c1)CCC2	0	-84	0	0	0	0
O=C(NCCc1ccc2c(c1)OCCO2)c1cc(S(=O)(=O)N2CCCC2)ccc1Cl	0	-31.6	0	0	0	0
CN(CC(=O)Nc1ccc(OC(F)(F)F)cc1)C(=O)c1ccc(N2CCCC2=O)cc1	0	-31.9	0	0	0	0
Cc1ccc(-c2ccc(CCC(=O)O)n2-c2ccc(C)c(Cl)c2)cc1	0	0	0	0	0	0
COc1ccccc1CNc1nc(-c2ccco2)nn1S(=O)(=O)c1ccc2ccccc2c1	0	0	0	0	0	0
COC(/C=C/Nc1ccc(Cl)cc1)=C(C#N)C#N	0	-31	0	0	0	0
O=S(=O)(CCN1CCN(c2ccccn2)CC1)c1ccc(F)cc1	0	0	0	0	0	0
O=C(CCc1c[nH]c2ccccc12)NCCc1ccc(Cl)cc1	0	-33	0	0	0	0
CCCc1cc(=O)n2[nH]c(NCc3cccs3)nc2n1	0	-37	0	0	0	0
CCn1c(=O)n(-c2ccc3c(c2)OCO3)c2nc(-c3ccc(C(C)C)cc3)nc(C(N)=O)c21	0	0	0	0	0	0
CC1CN(C(=O)Nc2ccc(C(=O)NCc3cccc(F)c3)cc2)c2ccccc2S1 (centres undefined)	0	-43	0	0	0	0
COc1ccc(-c2noc(-c3ccc(NCC4CCCO4)c([N+](=O)[O-])c3)n2)cc1 (centres undefined)	0	-58	0	0	0	0
COc1ccc(N2CCN(CCCNC(=O)c3ccc4nc(N5CCCCC5)sc4c3)CC2)cc1	0	-57	0	0	0	0
COc1ccc(CNc2ncnc3c2[nH]c2ccccc23)cc1	33	-42	0	0	0	0
CCOC(=O)CCn1nc(-c2ccc(C)cc2)c2ccccc2c1=O	0	-49!	0	0	0	0
